Here are results for 62 compounds from PubChem BioAssay AID371 (SRMLSC, 2006).

The structures appear in SMILES notation. The whole screen tested about 3,300 compounds, of which about 280 (8.5%) were called active. The entries come from a sample that favours actives as a whole. Unmarked numbers belong to inactive results.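 The calls were made as follows: active = mean growth inhibition over the two runs of 50% or more; inactive = mean growth inhibition under 50%.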

The assay can be described thus: A549 NSCLC cell proliferation inhibitors – ATP luminescence, human non-small cell lung line, primary screen (AID 371).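 Also: compound exposure lasted 72 h before the ATP read; 0% = untreated cell signal and 100% = no luminescence left.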 Particulars: at 10 µM, active compounds read high.
Consider `CC(=O)Oc1ccc2c(C)cc(=O)[nH]c2c1`, for which the growth inhibition is 10.7%.
On to `CN1CC2(C)CN(C(c3ccccc3)c3ccccc3)CC(C)(C1)C2O` (configuration not stated), for which the growth inhibition is 6.36%.
The figure for `O=c1c(O)c(-c2ccc(O)cc2O)oc2cc(O)cc(O)c12` is 4.21%; for `C=CCNc1nc(NCc2ccccc2)c(C#N)c2c1CN(C)CC2` it is 70.9% (active).
Consider `CC(C)Oc1ccc(Cc2c(O)nc(NCCCN(C)C)[nH]c2=O)cc1`, for which the growth inhibition was -4.15%.
As for `O=C(NCCCn1ccnc1)C(Cc1ccccc1)N1C(=O)c2ccccc2C1=O` (configuration not stated), the growth inhibition was 2.6%.
Consider `COc1cc(C)nc(Oc2ccc(=O)n(C)n2)n1`, for which the growth inhibition was -3.96%.
For `Cc1ccc2[nH]c3c(N4CCOCC4)ncnc3c2c1`, the growth inhibition was 34.7%.
For the compound `CCOc1ccc(C2=Nn3c(nnc3-c3ccccc3OC)SC2)cc1`, the growth inhibition was 66% (active).
On to `Cc1cccc(NC(=O)c2c(C)cc(=O)oc2C)n1`, for which the growth inhibition is -3.57%.
Take `COC(=O)CSc1ncnc2c1sc1nc(-c3ccco3)c3c(c12)CC(C)(C)OC3`: the growth inhibition is 4.18%.
The figure for `CCN1CCc2c(C#N)c(N3CCCCC3)nc(NCc3ccccc3)c2C1` is 88.8% (active); for `COc1ccc2c(c1OC)C(=O)O[C@@H]2[C@H]1c2c(cc3c(c2OC)OCO3)CCN1C` it is 28.5%; for `CN(CCNC(=O)c1ccc(/C=N/O)nc1)Cc1ccccc1` it is -0.01%.
Regarding `CCCCc1[nH]c(=O)c(C#N)c2c1CSC(C)(C)C2`, the growth inhibition is 7.58%.
As for `CC(C)Cc1nc(N2CCN(C(=O)c3ccco3)CC2)c(C#N)c2c1CCC2`, the growth inhibition was 57.2% (active).
The figure for `Cc1nn(CC(=O)N2CCOCC2)c(=O)c2ccccc12` is 2.14%; for `COC(=O)CN(c1nc(C)cc(OC)n1)S(=O)(=O)c1ccccc1` it is 12.9%.
As to `Nc1cccc(C(=O)O)c1`, the growth inhibition is 4.57%.
As to `OC(CCN1CCCC1)(c1ccccc1)C1CCCCC1` (configuration not stated), the growth inhibition is 7.22%.
For the compound `CCOC(=O)c1cc2cc(OC)ccc2[nH]1`, the growth inhibition is 15.9%.
As for `COc1ccc(C(=O)Nc2nc(N)n(-c3ccccc3)n2)cc1OC`, the growth inhibition was 1.17%.
Turning to `CN=C(c1ccco1)n1c(=S)nc(-c2ccco2)n(C)c1=S`, the growth inhibition was 5.55%.
For `C=CCOC(=O)C1=C(C)NC(SCC(=O)N(CC)CC)=C(C#N)C1c1ccccc1` (configuration not stated), the growth inhibition is 51.2% (active).
`COc1ccccc1C(=O)Nc1cc(Cl)ccc1O`: the growth inhibition was -0.89%.
As to `O=C(NCc1cccnc1)/C(=N\O)c1ccccc1`, the growth inhibition was 0.76%.
For `Cc1cc(O)ccc1-c1cnc2ccccc2n1`, the growth inhibition is 13%.
The figure for `Fc1ccc2[nH]c3c(N4CCN(c5ccccc5)CC4)ncnc3c2c1` is 90.1% (active).
As to `CCCOc1ccc(C(C)=O)cc1CSCCC#N`, the growth inhibition was 8.19%.
Take `CCC(C(=O)Nc1ncn[nH]1)(C(F)(F)F)C(F)(F)F`: the growth inhibition was 2.05%.
For `CCCSc1ccc2nc(NC(=O)OC)[nH]c2c1`, the growth inhibition was 53.2% (active).
Turning to `COc1ccc(C2C(C#N)=C(N)SC(N)=C2C#N)cc1OC`, the growth inhibition is 2.23%.
For `Cc1cc(Cl)ccc1OCC(=O)OC(C)C(=O)N(C)C` (configuration not stated) the value was -0.96%; for `O=C(NC1CCCCC1)N1CCSC1=Nc1ccccc1`, 83.3% (active).
As to `N#CC1=C(N)N2C(=C(C#N)C1c1ccccc1)Sc1ccccc12` (configuration not stated), the growth inhibition was -5.42%.
In the case of `O=C(NCCCN1CCOCC1)C1(c2ccccc2)CCOCC1`, the growth inhibition was 2.07%.
In the case of `COc1ccccc1N=Cc1nc(-c2ccccc2)oc1OC(C)=O`, the growth inhibition is 51.8% (active).
Consider `C=CCNc1nc(-c2cccc(OC)c2O)nc2ccccc12`, for which the growth inhibition was 24.3%.
For the compound `O=C1OC(Nc2ccc(Br)cc2F)c2ccccc21` (configuration not stated), the growth inhibition was 3.02%.
On to `CC1CCc2cc(F)cc3c(O)c(C(=O)NCC4CCCO4)c(=O)n1c23` (configuration not stated), for which the growth inhibition is 61.9% (active).
Regarding `CCc1nc(NC2CCCCC2)c(C#N)c2c1COC(C)(C)C2`, the growth inhibition was 46.1%.
With `CCn1cc(C(=O)NCc2ccccn2)c(=O)c2cc(F)c(N3CCN(C)CC3)cc21`, the growth inhibition was -0.7%.
The figure for `CSc1nc(N)c(C#N)c(-c2ccccc2Cl)c1C#N` is 60.5% (active); for `COc1ccc(C(=O)CCN2CCCCCC2)cc1` it is 2.68%.
On to `O=S(=O)(c1ccccc1)N1CCC(N2CCN(c3ccccc3)CC2)CC1`, for which the growth inhibition is 4.82%.
Consider `COc1cccc2c1C(=O)c1c(O)c3c(c(O)c1C2=O)C[C@@](O)(C(C)=O)C[C@@H]3O[C@H]1C[C@H](N)[C@H](O)[C@H](C)O1`, for which the growth inhibition was 94.4% (active).
For `COc1ccc(-c2nnc3sc(-c4c(OC)cccc4OC)nn23)cc1` the value was 16.6%; for `N#Cc1nc(COc2ccc(Br)cc2)oc1NCCN1CCOCC1`, 13.4%.
In the case of `Cc1[nH]nc2c1C(CCc1ccccc1)C(C#N)=C(N)O2` (configuration not stated), the growth inhibition was 0.1%.
With `CCN(CC)CCCN1C(=O)C(=O)/C(=C(/O)c2ccc3c(c2)CC(C)O3)C1c1cccnc1` (configuration not stated), the growth inhibition was 1.89%.
Regarding `CCOC(=O)c1c(C)[nH]c(/C(C)=N/O)c1C`, the growth inhibition was 12.8%.
Regarding `N#CC1=C(N)N(c2ccccc2)C(c2ccccc2)C1(C#N)C#N` (configuration not stated), the growth inhibition was 21.4%.
For `CCCN(CCC)c1nc2ccccc2nc1C(C#N)C(=O)OC(C)COC` (configuration not stated) the value was 52.1% (active); for `CCOC(=O)CCNc1n[nH]c(=O)[nH]c1=O`, 4.05%; for `CCOC(=O)CSc1nnc(C)c(=O)[nH]1`, 2.53%.
For the compound `COc1cc(S(=O)(=O)N2CCN(C)CC2)c(OC)cc1Br`, the growth inhibition is 6.26%.
For `Cc1c(NC(=O)c2ccc(=O)oc2)c(=O)n(-c2ccccc2)n1C`, the growth inhibition was -1.44%.
With `Cc1nnc2n(-c3ccccc3)c(=O)c3c4c(sc3n12)COC(C)(C)C4`, the growth inhibition was -0.59%.
With `C=C1C2(C(=O)Nc3nccs3)CCC(C2)C1(C)C` (configuration not stated), the growth inhibition is 5.39%.
For `CC(C)OC(=O)c1c2nc3ccccc3nc2n2c1[nH]c(=O)c1ccccc12` the value was 60.3% (active); for `COC(=O)c1c(C)[nH]c(C(=O)OCc2ccc(F)cc2)c1C`, 13%; for `Cc1ccc(-n2ncc3c(NCc4cccnc4)ncnc32)c(C)c1`, 30.4%.
